Data on 8 compounds can be found in PubChem BioAssay.

“And” between values parts separate entries of the source, which are not always exact repeats. Equal values may be shown once. Records with an inconclusive call do not appear. The source made the active and inactive calls. Unless noted, how the calls were made is not given here.

The nature of test [1]: Cy5 fluorescence interference with SSB-bound oligo, artefact control for HCV NS3 helicase inhibitor project, biochemical, NIH Clinical Collection, E. coli SSB (AID 743268).
For test [2], the system named is Hepatitis C virus NS3 helicase. The experiment in a line: HCV NS3 helicase inhibitors, primary screen, biochemical, fluorescence polarization, NIH Clinical Collection (AID 743270). The note with it: NS3 helicase binding to Cy5-dT15 DNA, stronger effect = higher value, concentration not given here.
Test [3] concerns the target Single-stranded DNA-binding protein (Escherichia coli (strain K12)) (UniProt P0AGE0). The experiment in a line: E. coli SSB displacement from DNA, counter-screen for HCV NS3 helicase inhibitor project, biochemical, fluorescence polarization, NIH Clinical Collection (AID 743271; in the data active means inhibition above about 28%). The note with it: stronger effect = higher value, concentration not given here.
Test [4] is described as follows: fluorescence interference in NS3h assay format, artefact control for HCV NS3 helicase inhibitor project, biochemical, NIH Clinical Collection (AID 743272).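 Further: HCV NS3 helicase with a Cy5 labelled single stranded DNA probe.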 The note with it: fluorescence interference counterscreen, stronger effect = lower value.
Test [5] deals with Neuropilin-2 / VEGF-C interaction (human). Briefly: inhibitors of NRP2–VEGF-C binding, biochemical, microplate binding format, z-score (AID 743281). As to conditions: microplate NRP2/VEGF-C binding assay; stronger effect = lower value.
A short description of test [6]: modulation of C. elegans fzo-1 (AID 1259413).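 Further: fzo-1 mutant C. elegans worms in liquid wells.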 As to conditions: C. elegans fzo-1 modulator screen, mean read-out; stronger effect = higher value.
In test [7] the test system is F380Y. Briefly: modulators of BK channel variants, profiling panel, selectivity assay, cell-based, U2OS BacMam, thallium flux, beta subunits (AID 1259406;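 active means thallium flux through the channel raised or lowered by more than 3 SD from vehicle-only wells, actives on both sides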;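 further: initial slope of Thallos dye fluorescence rise after thallium is added; log ratio against the mean of 0.3% DMSO vehicle wells on the same plate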). As to conditions: at 30 µM.
The test system of test [8] is F380Y/beta2Delta. The description is as above. The note with it: at 30 µM.
Test [9] deals with Calcium-activated potassium channel subunit alpha-1 (Homo sapiens) + Leucine-rich repeat-containing protein 26 (Homo sapiens) (UniProt Q12791+Q2I0M4). The test is described as above. The note with it: F380Y/Slo1WT/gamma1, at 30 µM.
Sequence of Calcium-activated potassium channel subunit alpha-1 (Homo sapiens) + Leucine-rich repeat-containing protein 26 (Homo sapiens) (Q2I0M4 whole entry, looked up, one chain of several): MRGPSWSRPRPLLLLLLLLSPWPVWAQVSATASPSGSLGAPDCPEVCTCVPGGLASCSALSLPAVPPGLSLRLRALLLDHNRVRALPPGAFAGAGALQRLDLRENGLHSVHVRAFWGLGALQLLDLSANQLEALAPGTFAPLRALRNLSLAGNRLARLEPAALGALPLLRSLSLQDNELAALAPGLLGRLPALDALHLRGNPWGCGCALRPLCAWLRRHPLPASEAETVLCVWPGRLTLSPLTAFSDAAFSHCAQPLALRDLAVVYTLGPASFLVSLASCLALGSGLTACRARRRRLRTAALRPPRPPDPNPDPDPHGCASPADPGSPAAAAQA
Test [10] has as its system R275C. The description is as above. The note with it: at 30 µM.
For test [11], the system named is R275C/beta1. The test is described as above. As to conditions: at 30 µM.
The test system of test [12] is R275C/beta2Delta. The description is as above. As to conditions: at 30 µM.
The target of test [13] is ATP-dependent translocase ABCB1 (Homo sapiens) (UniProt P08183). Briefly: MDR1 (ABCB1) efflux transporter inhibition, cell-based (AID 377; in the data active means fluorescence slope change above about 50%). The note with it: MDR1-expressing cells, fluorescent substrate accumulation slope; stronger effect = higher value; concentration not given here.
Sequence of ATP-dependent translocase ABCB1 (Homo sapiens) (P08183 whole entry, looked up): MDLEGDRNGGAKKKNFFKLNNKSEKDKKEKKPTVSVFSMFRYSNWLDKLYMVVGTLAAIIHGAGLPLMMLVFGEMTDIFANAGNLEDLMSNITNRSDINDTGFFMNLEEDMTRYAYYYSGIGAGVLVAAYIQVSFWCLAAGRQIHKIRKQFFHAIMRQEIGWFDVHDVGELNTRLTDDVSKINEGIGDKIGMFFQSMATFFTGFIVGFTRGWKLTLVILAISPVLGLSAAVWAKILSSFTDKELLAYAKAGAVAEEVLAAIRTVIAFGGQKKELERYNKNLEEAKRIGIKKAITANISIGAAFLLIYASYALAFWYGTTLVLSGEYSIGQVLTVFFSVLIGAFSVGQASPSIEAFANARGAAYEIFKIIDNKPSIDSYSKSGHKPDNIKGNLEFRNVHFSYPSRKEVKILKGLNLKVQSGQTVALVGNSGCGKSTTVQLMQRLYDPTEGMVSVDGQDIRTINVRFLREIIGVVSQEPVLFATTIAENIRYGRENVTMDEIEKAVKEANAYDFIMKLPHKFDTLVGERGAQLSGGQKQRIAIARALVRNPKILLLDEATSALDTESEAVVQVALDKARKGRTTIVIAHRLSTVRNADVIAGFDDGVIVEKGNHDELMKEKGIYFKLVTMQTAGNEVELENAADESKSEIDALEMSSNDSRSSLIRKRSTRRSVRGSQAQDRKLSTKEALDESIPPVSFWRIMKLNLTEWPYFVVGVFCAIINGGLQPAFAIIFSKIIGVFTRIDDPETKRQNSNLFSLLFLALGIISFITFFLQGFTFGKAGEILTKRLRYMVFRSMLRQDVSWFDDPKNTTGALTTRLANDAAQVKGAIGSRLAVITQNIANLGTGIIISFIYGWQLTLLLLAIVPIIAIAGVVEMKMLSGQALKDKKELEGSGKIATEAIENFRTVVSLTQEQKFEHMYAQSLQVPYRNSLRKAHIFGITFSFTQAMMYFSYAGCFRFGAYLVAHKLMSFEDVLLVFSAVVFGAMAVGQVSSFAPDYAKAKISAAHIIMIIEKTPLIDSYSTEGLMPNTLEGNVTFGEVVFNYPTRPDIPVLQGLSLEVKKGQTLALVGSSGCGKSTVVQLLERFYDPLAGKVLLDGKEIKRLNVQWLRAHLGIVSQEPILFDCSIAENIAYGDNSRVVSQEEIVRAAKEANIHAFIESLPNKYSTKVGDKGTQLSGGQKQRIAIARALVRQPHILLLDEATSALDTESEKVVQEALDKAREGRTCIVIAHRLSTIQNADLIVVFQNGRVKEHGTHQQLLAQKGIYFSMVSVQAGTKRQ
Test [14] is described as follows: polyglutamine-triggered caspase-3 activation inhibitors, cell-based (AID 1583). The note with it: polyglutamine-induced caspase-3 activation, cell assay; stronger effect = higher value;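 tested at 10 µM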.
The nature of test [15]: suppressors of polyQ aggregation in yeast, 75Q-TubU reporter (AID 1593). As to conditions: Yeast 75Q polyglutamine aggregation reporter.
A short description of test [16]: inhibitors of mitochondrial cytochrome c release, biochemical, purified mitochondria (AID 1603).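 Further: mouse liver mitochondria challenged with calcium chloride; signal normalized to the plate average as 100%.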 The note with it: stronger effect = lower value.
Test [17] can be described thus: inhibitors of polyQ protein aggregation (AID 1604). As to conditions: polyglutamine-induced protein aggregation inhibition assay; stronger effect = higher value; tested at 2.5 µM.
Test [18] can be described thus: enhancers of glutamate uptake in motor neurons, MN-1 cell line (AID 1612).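 Further: tested at 1 µM final; 0% = mean of DMSO vehicle wells on each plate; positive means more glutamate uptake than control and negative means less.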 As to conditions: MN-1 motor neuron cells, stronger effect = higher value.
A short description of test [19]: circadian clock period modulators, cell-based, LOPAC library, luminescence reporter (AID 2774).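 Further: values are relative to mean of DMSO wells on each plate.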 The note with it: circadian reporter cells, at 7 µM, actives lie on both sides.

With `c1ccc2c3c([nH]c2c1)CNCC3`, the fluorescence ratio in test [1] was 0.93 (inactive); in test [4], 0.91 (inactive). In addition, the inhibition in [2] is 0.66% (inactive); in test [3] it was 5.12% (inactive). The z-score in [5] is -0.415 (inactive). The mean signal in test [6] is 258 (inactive). In addition, the log fold change Tl+ flux is -0.00245 (inactive) in [7]; -0.0184 (inactive) in [8]; 0.00353 (inactive) in test [9]; 0.0253 (inactive) in test [10]; -0.0273 (inactive) in [11]; -0.0332 (inactive) in test [12].

As to `C=CCN1CC[C@]23c4c5ccc(O)c4O[C@H]2C(=O)CC[C@@]3(O)[C@H]1C5`, the fluorescence slope change in test [13] is 64.1% (active). The fluorescence ratio in test [1] was 0.104 (active); in [4], 1.04 (inactive). Besides, the values for the inhibition in test [2] and in [3] were -4.09% (inactive) and -4.29% (inactive), respectively. Further, the log fold change Tl+ flux is -0.039 (inactive) in test [7]; 0.0141 (inactive) in test [8]; -0.00699 (inactive) in [9]; 0.034 (inactive) in test [10]; 0.000161 (inactive) in test [11]; 0.0302 (inactive) in [12].

On to `C=C[C@H]1CN2CC[C@H]1C[C@H]2[C@H](O)c1ccnc2ccccc12`, for which, in test [13], the fluorescence slope change was 71.3% (active). The inhibition in [14] amounted to 21%. Moreover, in [15], the score worked out at 1.18. Further, the cytochrome c release ratio in test [16] turned out to be 0.75. In test [17], this compound displayed an inhibition of aggregation of 48.7%. Besides, in [18], the glutamate uptake change was -2.27%.

Take `O=c1c2ccccc2[se]n1-c1ccccc1`: the fluorescence slope change in test [13] was -12.9% (inactive). Besides, the inhibition in test [14] was 12.1%; in test [2] it was 99.3% (active); in test [3] it was -0.39% (inactive). This compound also registered a score in test [15] of 0.32. The cytochrome c release ratio in [16] turned out to be 1.88. The inhibition of aggregation in test [17] stood at 72.2%. Moreover, in test [18], the glutamate uptake change came to 26.2%. Besides, the period change in test [19] is -0.02 h (inactive). In addition, the fluorescence ratio in test [1] is 1 (inactive); in test [4] it was 1.05 (inactive). For the same compound, in test [5], the z-score was 0.167 (inactive). The mean signal in test [6] was 217 (inactive).

On to `NC(=O)CS(=O)C(c1ccccc1)c1ccccc1` (centres undefined), for which the fluorescence ratio was 1 (inactive) in [1] and 0.98 (inactive) in [4]. Besides, the inhibition in test [2] was 0.4% (inactive); in [3], -3.18% (inactive). Further, the z-score in test [5] was 0.787 (inactive). In test [6], the mean signal was 263 (inactive). In addition, the log fold change Tl+ flux in [7] was -0.0264 (inactive); in test [8], 0.0296 (inactive); in test [9], -0.00311 (inactive); in [10] it was -0.0429 (inactive); in test [11], 0.0162 (inactive); in [12], 0.0129 (inactive).

Regarding `CC[C@@H](CO)NC(=O)[C@@H]1C=C2c3cccc4[nH]cc(c34)C[C@H]2N(C)C1`, the inhibition in [14] was found to be 8.64%. In [15], this compound returned a score of 1.38. Further, the cytochrome c release ratio in [16] was found to be 0.5. In [17], the inhibition of aggregation was 24.4%. Moreover, the glutamate uptake change in [18] came out at 12.4%. In addition, in [19], the period change is 0.19 h (inactive).

As to `COc1cc2c(cc1OC)[C@@]13CCN4CC5=CCO[C@H]6CC(=O)N2[C@H]1[C@H]6[C@H]5C[C@H]43`, the fluorescence ratio in [1] was 0.94 (inactive); in test [4] it was 0.89 (inactive). In addition, the inhibition in test [2] was -2.84% (inactive); in test [3], 2.76% (inactive). Moreover, in test [5], the z-score was -0.249 (inactive). For the same compound, the mean signal in [6] was 265 (inactive). The log fold change Tl+ flux is 0.0307 (inactive) in test [7]; -0.0179 (inactive) in test [8]; -0.0482 (inactive) in [9]; -0.0395 (inactive) in test [10]; 0.0112 (inactive) in [11]; -0.0452 (inactive) in [12].

`CC(C)CC(N(C)C)C1(c2ccc(Cl)cc2)CCC1` (centres undefined): the fluorescence ratio was 1.01 (inactive) and 0.96 (inactive) in test [1]; 1.01 (inactive) and 0.95 (inactive) in test [4]. The inhibition in [2] is -0.22% (inactive) and -8.08% (inactive); in test [3] it was -1.97% (inactive) and 1.97% (inactive). Also, in test [5], the call was inactive. Also, in test [5], the z-score was -0.0182 (inactive). In addition, the mean signal in test [6] was 232 (inactive).
